Results published in PubChem BioAssay (NCATS).
Where “and” joins values, the source holds several entries; their conditions need not be identical. Equal values may be shown once. Results filed as inconclusive are left out. Calls of active or inactive are those of the source. Calls come from the whole dose curve; as a rule, active = well fitted inhibition curve with a large enough effect; inconclusive = small, poorly fitted or top-dose-only effect; inactive = flat fitted curve, though single readings scatter.

Test: qHTS profiling for inhibitors of Plasmodium falciparum proliferation (AID 504749); note: nearly all actives have a fitted effect of over 60% in size;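 for activity, negative = inhibition: 0% = DMSO vehicle and full inhibition = artemisinin control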
Conditions: P. falciparum in erythrocytes, SYBR Green DNA, 72 h; at 12.8 µM (top of the series); parasite line A
Procedure, shortened: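 Infected RBCs, 0.3% parasitemia/2.5% Hct final; cpd 72 h, 37 C, 5% CO2; lysis buffer with saponin/triton/SYBR Green I, o/n RT dark; FI 485/535; norm. to artemisinin (0.29 uM) and DMSO.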
Potency is the fitted concentration of half-maximal effect.

**Q.** With `CCC(=O)O[C@H]1CC[C@H]2[C@@H]3CCC4=CC(=O)CC[C@]4(C)[C@H]3CC[C@]12C` as the compound, how does the activity, negative = inhibition read?
**A.** The activity, negative = inhibition was 4.77% (inactive).

**Q.** With `OC(c1ccccc1)(c1ccccc1)C1CCNCC1` as the compound, how does the activity, negative = inhibition read?
**A.** Its activity, negative = inhibition is 1.93% (inactive).

**Q.** For `COc1ccc(CN2CCNCC2)c(OC)c1OC`, which activity, negative = inhibition is on record?
**A.** Its activity, negative = inhibition is 8.69% (inactive).

**Q.** With `NC(=O)CN1CCCC1=O` as the compound, how does the activity, negative = inhibition read?
**A.** Its activity, negative = inhibition is -0.277% (inactive).

Same assay, conditions: P. falciparum in erythrocytes, SYBR Green DNA, 72 h; at 12.8 µM (top of the series); parasite line B

**Q.** Which activity, negative = inhibition does the source give for `CCC(=O)O[C@H]1CC[C@H]2[C@@H]3CCC4=CC(=O)CC[C@]4(C)[C@H]3CC[C@]12C` here?
**A.** Its activity, negative = inhibition is 12.2% (inactive).

**Q.** With `OC(c1ccccc1)(c1ccccc1)C1CCNCC1` as the compound, how does the activity, negative = inhibition read?
**A.** The activity, negative = inhibition was 13.2% (inactive).

**Q.** For `COc1ccc(CN2CCNCC2)c(OC)c1OC`, which activity, negative = inhibition is on record?
**A.** Its activity, negative = inhibition is 4.48% (inactive).

**Q.** With `NC(=O)CN1CCCC1=O` as the compound, how does the activity, negative = inhibition read?
**A.** The activity, negative = inhibition was 13.3% (inactive).

Same assay, conditions: P. falciparum in erythrocytes, SYBR Green DNA, 72 h; at 28.7 µM (top of the series); parasite line A

**Q.** For `CN1C[C@@H](NS(=O)(=O)N(C)C)C[C@@H]2c3cccc4c3c(cn4C)C[C@H]21`, which activity, negative = inhibition is on record?
**A.** Its activity, negative = inhibition is -15.7% (inactive).

**Q.** Which activity, negative = inhibition does the source give for `O=c1n(Cl)c(=O)n(Cl)c(=O)n1Cl` here?
**A.** The activity, negative = inhibition was 0.0387% (inactive).

**Q.** For `CC(C)C(Br)C(=O)NC(N)=O` (stereo not drawn), which activity, negative = inhibition is on record?
**A.** The activity, negative = inhibition was 10.2% (inactive).

**Q.** Which activity, negative = inhibition does the source give for `C[C@H]1C(=O)O[C@@H]2CCN3CC=C(COC(=O)[C@](C)(O)[C@]1(C)O)[C@H]23` here?
**A.** The activity, negative = inhibition was -7.4% (inactive).

**Q.** Which activity, negative = inhibition does the source give for `CCN(CC)C(C)C(=O)c1ccccc1` (stereo not drawn) here?
**A.** Its activity, negative = inhibition is -2.34% (inactive).

**Q.** For `CNC(=O)Oc1cccc2ccccc12`, which activity, negative = inhibition is on record?
**A.** Its activity, negative = inhibition is -7.78% (inactive).

**Q.** With `c1ccc2nc(N3CCNCC3)ccc2c1` as the compound, how does the activity, negative = inhibition read?
**A.** The activity, negative = inhibition was 16.1% (inactive).

**Q.** With `NCc1cccnc1` as the compound, how does the activity, negative = inhibition read?
**A.** Its activity, negative = inhibition is -9.24% (inactive).

**Q.** For `C[N+]1(CCC(C(N)=O)(c2ccccc2)c2ccccc2)CCCCC1`, which activity, negative = inhibition is on record?
**A.** Its activity, negative = inhibition is -14.5% (inactive).

**Q.** With `CCN(Cc1ccc(Cl)nc1)/C(=C/[N+](=O)[O-])NC` as the compound, how does the activity, negative = inhibition read?
**A.** Its activity, negative = inhibition is 8.19% (inactive).

**Q.** For `CNC(=O)NC(O)C(Cl)(Cl)Cl` (stereo not drawn), which activity, negative = inhibition is on record?
**A.** The activity, negative = inhibition was 0.151% (inactive).

**Q.** With `CCC1(CC)C(=O)NC(=O)NC1=O` as the compound, how does the activity, negative = inhibition read?
**A.** Its activity, negative = inhibition is -0.0726% (inactive).

**Q.** With `CN1C(=O)CN=C(c2ccccc2)c2cc([N+](=O)[O-])ccc21` as the compound, how does the activity, negative = inhibition read?
**A.** The activity, negative = inhibition was 1.56% (inactive).

**Q.** For `CC(Cc1ccccc1)NCc1ccccc1Cl` (stereo not drawn), which activity, negative = inhibition is on record?
**A.** The activity, negative = inhibition was -0.799% (inactive).

**Q.** With `COP(=O)(OC)OC=C(Cl)Cl` as the compound, how does the activity, negative = inhibition read?
**A.** The activity, negative = inhibition was 5.3% (inactive).

**Q.** With `Cc1ncc2n1-c1ccc(Cl)cc1C(c1ccccc1F)=NC2` as the compound, how does the activity, negative = inhibition read?
**A.** Its activity, negative = inhibition is 7.97% (inactive).

**Q.** For `COP(=S)(OC)Oc1ccc(Sc2ccc(OP(=S)(OC)OC)cc2)cc1`, which activity, negative = inhibition is on record?
**A.** Its activity, negative = inhibition is 7.58% (inactive).

**Q.** With `CCC1(c2ccccc2)CCC(=O)NC1=O` (stereo not drawn) as the compound, how does the activity, negative = inhibition read?
**A.** The activity, negative = inhibition was 14.1% (inactive).

**Q.** With `OC(O)C(Cl)(Cl)Cl` as the compound, how does the activity, negative = inhibition read?
**A.** Its activity, negative = inhibition is 9.58% (inactive).

**Q.** With `COC(=O)C1=CCCN(C)C1` as the compound, how does the activity, negative = inhibition read?
**A.** Its activity, negative = inhibition is 0.472% (inactive).

**Q.** For `NC(=O)OCCCc1ccccc1`, which activity, negative = inhibition is on record?
**A.** The activity, negative = inhibition was -9.09% (inactive).

**Q.** For `CC(C)NCC(O)c1ccc(N)c(C#N)c1` (stereo not drawn), which activity, negative = inhibition is on record?
**A.** Its activity, negative = inhibition is 10.9% (inactive).

**Q.** With `Oc1c(Br)cc(Br)cc1Br` as the compound, how does the activity, negative = inhibition read?
**A.** Its activity, negative = inhibition is 0.526% (inactive).

Same assay, conditions: P. falciparum in erythrocytes, SYBR Green DNA, 72 h; at 28.7 µM (top of the series); parasite line B

**Q.** With `CN1C[C@@H](NS(=O)(=O)N(C)C)C[C@@H]2c3cccc4c3c(cn4C)C[C@H]21` as the compound, how does the activity, negative = inhibition read?
**A.** Its activity, negative = inhibition is -6.34% (inactive).

**Q.** Which activity, negative = inhibition does the source give for `O=c1n(Cl)c(=O)n(Cl)c(=O)n1Cl` here?
**A.** The activity, negative = inhibition was 2.68% (inactive).

**Q.** For `CC(C)C(Br)C(=O)NC(N)=O` (stereo not drawn), which activity, negative = inhibition is on record?
**A.** Its activity, negative = inhibition is 11.6% (inactive).

**Q.** With `C[C@H]1C(=O)O[C@@H]2CCN3CC=C(COC(=O)[C@](C)(O)[C@]1(C)O)[C@H]23` as the compound, how does the activity, negative = inhibition read?
**A.** The activity, negative = inhibition was -1.5% (inactive).

**Q.** Which activity, negative = inhibition does the source give for `CCN(CC)C(C)C(=O)c1ccccc1` (stereo not drawn) here?
**A.** The activity, negative = inhibition was 12.3% (inactive).

**Q.** Which activity, negative = inhibition does the source give for `CNC(=O)Oc1cccc2ccccc12` here?
**A.** Its activity, negative = inhibition is -8.17% (inactive).

**Q.** Which activity, negative = inhibition does the source give for `c1ccc2nc(N3CCNCC3)ccc2c1` here?
**A.** The activity, negative = inhibition was 9.33% (inactive).

**Q.** For `NCc1cccnc1`, which activity, negative = inhibition is on record?
**A.** The activity, negative = inhibition was -2.31% (inactive).

**Q.** With `C[N+]1(CCC(C(N)=O)(c2ccccc2)c2ccccc2)CCCCC1` as the compound, how does the activity, negative = inhibition read?
**A.** Its activity, negative = inhibition is -9.8% (inactive).

**Q.** With `CCN(Cc1ccc(Cl)nc1)/C(=C/[N+](=O)[O-])NC` as the compound, how does the activity, negative = inhibition read?
**A.** Its activity, negative = inhibition is -9.95% (inactive).

**Q.** With `CNC(=O)NC(O)C(Cl)(Cl)Cl` (stereo not drawn) as the compound, how does the activity, negative = inhibition read?
**A.** The activity, negative = inhibition was 3.59% (inactive).

**Q.** Which activity, negative = inhibition does the source give for `CCC1(CC)C(=O)NC(=O)NC1=O` here?
**A.** The activity, negative = inhibition was 11.2% (inactive).

**Q.** For `CN1C(=O)CN=C(c2ccccc2)c2cc([N+](=O)[O-])ccc21`, which activity, negative = inhibition is on record?
**A.** The activity, negative = inhibition was -3.67% (inactive).

**Q.** With `CC(Cc1ccccc1)NCc1ccccc1Cl` (stereo not drawn) as the compound, how does the activity, negative = inhibition read?
**A.** The activity, negative = inhibition was -0.104% (inactive).

**Q.** Which activity, negative = inhibition does the source give for `COP(=O)(OC)OC=C(Cl)Cl` here?
**A.** The activity, negative = inhibition was 13.3% (inactive).

**Q.** With `Cc1ncc2n1-c1ccc(Cl)cc1C(c1ccccc1F)=NC2` as the compound, how does the activity, negative = inhibition read?
**A.** The activity, negative = inhibition was -15.6% (inactive).

**Q.** Which activity, negative = inhibition does the source give for `COP(=S)(OC)Oc1ccc(Sc2ccc(OP(=S)(OC)OC)cc2)cc1` here?
**A.** The activity, negative = inhibition was 4.24% (inactive).

**Q.** With `CCC1(c2ccccc2)CCC(=O)NC1=O` (stereo not drawn) as the compound, how does the activity, negative = inhibition read?
**A.** The activity, negative = inhibition was 13.3% (inactive).

**Q.** Which activity, negative = inhibition does the source give for `OC(O)C(Cl)(Cl)Cl` here?
**A.** Its activity, negative = inhibition is 19.3% (inactive).

**Q.** For `COC(=O)C1=CCCN(C)C1`, which activity, negative = inhibition is on record?
**A.** Its activity, negative = inhibition is 19.4% (inactive).

**Q.** With `NC(=O)OCCCc1ccccc1` as the compound, how does the activity, negative = inhibition read?
**A.** Its activity, negative = inhibition is 10.5% (inactive).

**Q.** For `CC(C)NCC(O)c1ccc(N)c(C#N)c1` (stereo not drawn), which activity, negative = inhibition is on record?
**A.** The activity, negative = inhibition was -9.32% (inactive).

**Q.** With `Oc1c(Br)cc(Br)cc1Br` as the compound, how does the activity, negative = inhibition read?
**A.** Its activity, negative = inhibition is -0.833% (inactive).

Same assay, conditions: P. falciparum in erythrocytes, SYBR Green DNA, 72 h; parasite line A

**Q.** With `CC(C)(O)C(Cl)(Cl)Cl` as the compound, how does the Potency read?
**A.** The Potency was 11.2 µM (active).

**Q.** Which Potency does the source give for `CC[n+]1c(-c2ccccc2)c2cc(N)ccc2c2ccc(N)cc21` here?
**A.** The Potency was 158 nM (active) and 447 nM (active).

**Q.** For `Clc1ccc(CO/N=C(\Cn2ccnc2)c2ccc(Cl)cc2Cl)c(Cl)c1`, which Potency is on record?
**A.** The Potency was 3.55 µM (active).

**Q.** With `N#Cc1nn(-c2c(Cl)cc(C(F)(F)F)cc2Cl)c(N)c1S(=O)C(F)(F)F` (stereo not drawn) as the compound, how does the Potency read?
**A.** Its Potency is 5.01 µM (active).
